Laboratory results reported in PubChem BioAssay AID463173 (ICCB-Longwood Screening Facility, Harvard Medical School, 2010).
About 1,700 (3.3%) of roughly 52,000 compounds were called active. This is one part of a sample in which actives are shown more often than they occur. Cut-off read from the data, not from the text of the source: active = survival mostly below about 52% (no sharp cut-off); inactive = mostly above about 56%.

System: Wild type
Assay: S. aureus survival, RN4220 and DeltatarO strains – OD600, teichoic acid synthesis inhibitors, primary screen (AID 463173)
Details: S. aureus RN4220 wild type/DeltatarO growth, OD600, 18 h, hits give low values, screened at 18.75 µg/mL (by protocol)

SMILES	survival
O=C(NCC1CCN(Cc2ccccc2F)CC1)Nc1ccc(F)c(Cl)c1	73% (inactive)
CCCCOc1cccc(C2c3c(-c4cc(C)ccc4O)n[nH]c3C(=O)N2CCOC)c1 (centres undefined)	25% (inactive)
CCOC(=O)C1CCN(S(=O)(=O)c2cc3c4c(c2)C(C)C(=O)N4CCC3)CC1 (centres undefined)	88% (inactive)
Cc1ccccc1Cn1c(=O)n(CCCCC(=O)NCCc2ccccc2)c(=O)c2ccccc21	103% (inactive)
CCOc1ccc(CNS(=O)(=O)c2c(C(=O)N3CCC(C)CC3)c(C)n(C)c2C)cc1OC	71% (inactive)
C=C(C)CSc1nc2sc3c(c2c(=O)n1CCCC)CCCC3	0% (active)
Oc1ccccc1-c1nc(-c2cccs2)c(-c2cccs2)[nH]1	-11% (active)
Cc1ccc(-c2nc(C)c(CCNS(=O)(=O)c3ccccc3F)s2)cc1	67% (inactive)
CCN(CCCNC(=O)c1nn(-c2ccc(C)cc2)c(=O)c2c1c1ccccc1n2C)c1ccccc1	82% (inactive)
COc1cccc(-c2nc(-c3ccc(-c4ccccc4)nc3OC)no2)c1	2% (active)
CCc1ccccc1NC(=O)CCCN1C(=O)CCn2nc(-c3cn(C)c4ccccc34)cc21	134% (inactive)
Cc1ccc(CNC(=O)CSc2nc3n[nH]c(C)c3c(=N)n2-c2ccccc2Cl)cc1	83% (inactive)
COc1ccccc1OCCn1cc(C(=O)c2cccs2)c2ccccc21	102% (inactive)
COc1cc(C(=O)N2CCC(c3ccncc3)CC2)cc(OC)c1OC	78% (inactive)
O=C(Cc1cccs1)NC1CC(=O)N(c2ccc(F)cc2)C1 (centres undefined)	95% (inactive)
Cn1c(=O)n(-c2cccc(Cl)c2)c(=O)c2sc3ccccc3c21	71% (inactive)
Cc1c(-c2cccc(NC(=O)Nc3ccccc3)c2)nc2ncccn12	64% (inactive)
Cc1cn2c(=O)cc(COC(=O)c3ccc(NC(=O)C(C)Oc4ccccc4)cc3)nc2s1 (centres undefined)	0% (active)
CCN1CCN(CCCNC(=O)c2ccc3c(c2)sc2nc(-c4ccc(OC)cc4)cn23)CC1	82% (inactive)
Cc1cc(OCC(=O)Nc2cc(-c3nc4ncccc4o3)ccc2C)ccc1Cl	88% (inactive)
CCCCn1c(CCCNC(=O)c2cccc(C)c2)nc2ccccc21	73% (inactive)
O=C(NCc1ccccc1F)C(=O)NCC(c1ccco1)S(=O)(=O)c1ccccc1 (centres undefined)	-6% (active)
Cc1nn(C)c2c1c(-c1ccccc1)cc(=O)n2Cc1ccccc1F	120% (inactive)
O=C(NCCCN1CCCCCC1)c1ccc2c(c1)sc1nc(-c3ccccc3)cn12	38% (inactive)
COc1ccccc1CNC(=O)CSc1ncc2c(n1)-c1cc(Cl)ccc1N(Cc1ccccc1)S2(=O)=O	73% (inactive)
Cc1c(Cl)cccc1NS(=O)(=O)c1ccc2[nH]cc(C(=O)NC3CCCC3)c(=O)c2c1	11% (active)
Cc1sc2c(c1C)c(=O)n(CCc1ccccc1)c(=O)n2Cc1ccc(C(C)(C)C)cc1	85% (inactive)
CCc1ccc(Sc2cc(C(=O)NCCCN3CCCC(C)C3)c3ccccc3n2)cc1 (centres undefined)	71% (inactive)
CC(=O)N1c2c(cc(Br)cc2S(=O)(=O)Nc2ccc(OC(F)(F)F)cc2)CC1C (centres undefined)	105% (inactive)
